Laboratory results: PubChem BioAssay
Results filed as inconclusive are left out. The source made the active and inactive calls. Unless noted, the limit is not given here; nearly all actives have AC50 up to about 30 µM.

Columns and labels:
[1] = viability loss in pontine glioma line – cell-based, JHH-DIPG-1, MIPE4.0, CellTiter-Glo, qHTS, dose response (AID 1347062; cut-off not given, nearly all actives have AC50 up to about 27 µM;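 as to AC50: cells exposed to compound for two days before readout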); details: JHH-DIPG-1 viability, CellTiter-Glo ATP luminescence
[2] = growth inhibition of DIPG cells – cell-based, MIPE4.0 library, CellTiter-Glo luminescence, qHTS (AID 1347066); details: SU-DIPG-VI viability, CellTiter-Glo ATP luminescence;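 also: cells exposed to compound for 48 hours before readout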
[3] = viability loss in pontine glioma line – cell-based, SU-DIPG-XIII, MIPE4.0, CellTiter-Glo, qHTS, dose response (AID 1347061; cut-off not given, nearly all actives have AC50 up to about 37 µM;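 also: cells exposed to compound for 48 hours before readout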); details: CellTiter-Glo ATP luminescence
[4] = viability loss in pontine glioma line – cell-based, SU-DIPG-IV, MIPE4.0, CellTiter-Glo, qHTS, dose response (AID 1347063); details: CellTiter-Glo ATP luminescence;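 also: compound exposure lasted 48 hours before the viability readout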
[5] = chitosan synthesis blockers in C. neoformans – flow cytometry, Cibacron Brilliant Red staining (AID 1347148; call rule not given here;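 also: compound exposure lasted three days at 37 degrees C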); details: Cryptococcus neoformans chitosan, stronger effect = lower value; at 10 µM unless noted
[6] = viability loss in pontine glioma line – cell-based, SU-DIPG-XIII, MIPE5.0, CellTiter-Glo, qHTS, dose response (AID 1347064; cut-off not given, nearly all actives have AC50 up to about 23 µM;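 as to AC50: cells exposed to compound for 48 hours before the viability read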); details: CellTiter-Glo ATP luminescence
[7] = viability loss in pontine glioma line – cell-based, SU-DIPG-XXV, MIPE5.0, CellTiter-Glo, qHTS, dose response (AID 1347065; cut-off not given, nearly all actives have AC50 up to about 26 µM;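 also: cells exposed to compound for 48 hours before ATP readout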); details: CellTiter-Glo ATP luminescence
[8] = JHH-DIPG-1 glioma cell viability, MIPE5.0 library, CellTiter-Glo luminescence, qHTS (AID 1347067; cut-off not given, nearly all actives have AC50 up to about 26 µM;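 also: cells exposed to compound for 48 hours before readout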); details: JHH-DIPG-1 glioma viability, CellTiter-Glo ATP luminescence
[9] = growth inhibition of DIPG cells – cell-based, MIPE5.0 library, qHTS (AID 1347068; cut-off not given, nearly all actives have IC50 up to about 30 µM;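 as to IC50: cells exposed to compound for 48 hours before viability readout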); details: SU-DIPG-XXV viability
[10] = viability loss with induced miR-34 in A549 – imaging, A549 dox-inducible miR-34, nuclei and caspase counts, primary screen (AID 1347080;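 active = compounds whose cell count with miR-34 switched on is under 0.7 times the count with it off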); details: A549 miR-34 inducible, Hoechst nuclei count, 48 h
[11] = MELAS cybrid and Rieske KO viability enhancers – cell-based, MELAS cybrids, Rieske KO mouse fibroblasts, CellTiter-Glo, primary screen (AID 1508586;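 active = mean z-score across replicates of 1.96 or higher in either the MELAS or the Rieske mutant cell line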;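 also: z relative to plate mean and SD of compound and empty wells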); details: low glucose
[12] = stronger effect = lower value, cell number ratio, induced over uninduced
[13] = measured here: relative caspase fold change +Dox/-Dox
[14] = measured here: total cells with miR-34 induction, stronger effect = lower value
[15] = measured here: total cells without miR-34 induction
[16] = MELAS cybrid survival, CellTiter-Glo 48 h, stronger effect = higher value
[17] = Rieske KO mouse fibroblast survival, CellTiter-Glo 72 h

## C=C[C@H]1CN2CCC1C[C@H]2[C@H](O)c1ccnc2ccccc12 (stereo partly specified)
[1]
  AC50: 20.9 µM (active)
[2]
  outcome: inactive

## CC1=C(CC/C(C)=C/CCC2=CCC(C3=CC(=O)OC3O)OC2O)C(C)(C)CCC1 (stereo unspecified)
[3]
  outcome: inactive
[1]
  outcome: inactive
[4]
  outcome: inactive
[2]
  outcome: inactive
[5]
  fold fluorescence: 4.39 [at 120 µM] (inactive)

## C[C@H]([C@H](O)CCC(C)(C)O)[C@H]1CC[C@@]2(O)C3=CC(=O)[C@@H]4C[C@@H](O)[C@@H](O)C[C@]4(C)[C@H]3CC[C@]12C
[3]
  outcome: inactive
[1]
  outcome: inactive
[4]
  outcome: inactive
[2]
  outcome: inactive

## O=C(N[C@@H](COc1ccc2[nH]c(=O)[nH]c2c1)c1ccccc1)c1cccn(Cc2ccc(F)c(F)c2)c1=O
[3]
  outcome: inactive
[6]
  outcome: inactive
[7]
  AC50: 18.6 µM (active)
[8]
  AC50: 16.6 µM (active)
[9]
  outcome: inactive

## CCOC(=O)c1c(/C(C#N)=C\N)c2ccc(Cl)c(Cl)c2n1C
[3]
  outcome: inactive
[1]
  outcome: inactive
[6]
  outcome: inactive
[2]
  outcome: inactive
[8]
  outcome: inactive
[9]
  outcome: inactive

## O=C(NCC1CCOCC1)c1cnc(Nc2ccc(Cl)cc2Cl)nc1C(F)(F)F
[3]
  outcome: inactive
[1]
  AC50: 18.7 µM (active)
[4]
  AC50: 10.5 µM (active)
[6]
  outcome: inactive
[7]
  outcome: inactive
[2]
  outcome: inactive
[8]
  outcome: inactive
[9]
  outcome: inactive
[10]; [12]
  fold change: 0.931 (inactive)
[10]; [13]
  fold change: 1.15
[10]; [14]
  cell count: 8190
[10]; [15]
  cell count: 8790
[11]; [16]
  z-score: -0.266 (inactive)
[11]; [17]
  z-score: -0.797

## COC[C@H]1OC(=O)c2coc3c2[C@@]1(C)C1=C(C3=O)[C@@H]2CC[C@H](O)[C@@]2(C)C[C@H]1OC(C)=O
[3]
  AC50: 16.6 µM (active)
[4]
  AC50: 1.18 µM (active)
[6]
  AC50: 9.34 µM (active)
[7]
  AC50: 1.66 µM (active)
[2]
  AC50: 14.8 µM (active)
[8]
  AC50: 5.9 µM (active)
[9]
  outcome: inactive

## C[C@@H]1O[C@@H](O[C@@H]2C=C3CC[C@H]4[C@@H](CC[C@]5(C)[C@H](c6ccc(=O)oc6)CC[C@@]45O)[C@@]3(C)CC2)[C@H](O)[C@H](O)[C@@H]1O
[3]
  AC50: 0.00935 µM (active)
[1]
  AC50: 0.00469 µM (active)
[4]
  AC50: 0.0209 µM (active)
[2]
  AC50: 0.00743 µM (active)

## c1cc2c(cc1[C@H]1OC[C@H]3[C@@H]1CO[C@@H]3c1ccc3c(c1)OCO3)OCO2
[1]
  outcome: inactive
[2]
  outcome: inactive

## CCN(CC)C(=O)c1ccc(C2=CC3(CCNCC3)Oc3cccc(O)c32)cc1
[3]
  outcome: inactive
[4]
  outcome: inactive
[6]
  outcome: inactive
[2]
  outcome: inactive
[8]
  outcome: inactive
[10]; [12]
  fold change: 0.925 (inactive)
[10]; [13]
  fold change: 0.955
[10]; [14]
  cell count: 8090
[10]; [15]
  cell count: 8740
[11]; [16]
  z-score: -0.509 (inactive)
[11]; [17]
  z-score: 0.582

## CO[C@H]1CCC(O[C@H]2C[C@H]([C@]3(C)CC[C@]4(C[C@H](O)[C@@H](C)[C@@H]([C@@H](C)/C=C(\C)C(=O)[C@H](C)C[C@H](C)C(=O)O)O4)O3)O[C@]3(O[C@@H]([C@H]4O[C@@](O)(CO)[C@H](C)C[C@@H]4C)C[C@@H]3C)[C@@H]2C)O[C@@H]1C (stereo partly specified)
[3]
  AC50: 3.32 µM (active)
[1]
  AC50: 1.48 µM (active)
[6]
  AC50: 1.66 µM (active)
[7]
  AC50: 0.742 µM (active)
[2]
  AC50: 0.526 µM (active)
[8]
  AC50: 0.742 µM (active)
[9]
  IC50: 0.934 µM (active)

## COc1cccc2c1[C@]13CCN(CC4CC4)[C@H](C2)[C@]1(OC)CCC(=O)C3
[3]
  outcome: inactive
[1]
  outcome: inactive
[2]
  outcome: inactive

## C=CCO/N=C(/C[C@H]1O[C@@H]2O[C@]3(C)CC[C@H]4[C@H](C)CC[C@@H]([C@H]1C)[C@@]24OO3)[C@H]1O[C@@H]2O[C@]3(C)CC[C@H]4[C@H](C)CC[C@@H]([C@H]1C)[C@@]24OO3
[4]
  AC50: 0.209 µM (active)

## CC(C)N(CCNC(=O)CN1CCCC1=O)C(C)C
[3]
  outcome: inactive
[1]
  outcome: inactive
[4]
  outcome: inactive
[2]
  outcome: inactive
[10]; stronger effect = lower value
  fold change: 0.88 (inactive)
[10]; [13]
  fold change: 0.862
[10]; [14]
  cell count: 9340
[10]; [15]
  cell count: 10600
[11]; [16]
  z-score: -0.352 (inactive)
[11]; [17]
  z-score: 0.7

## C1=C2CCCN[C@H]2[C@@H]2C[C@H]1[C@H]1CCCCN1C2
[3]
  outcome: inactive
[1]
  outcome: inactive
[4]
  outcome: inactive
[2]
  outcome: inactive
[10]; [12]
  fold change: 0.948 (inactive)
[10]; [13]
  fold change: 1.03
[10]; [14]
  cell count: 10000
[10]; [15]
  cell count: 10600
[11]; [16]
  z-score: -0.38 (inactive)
[11]; [17]
  z-score: 0.546

## CNC(=O)c1ccc(N2C(=S)N(c3ccc(C#N)c(C(F)(F)F)c3)C(=O)C23CCC3)cc1F
[3]
  outcome: inactive
[1]
  AC50: 10.5 µM (active)
[4]
  AC50: 9.35 µM (active)
[2]
  outcome: inactive
[9]
  outcome: inactive

## CC(C)(C)[C@]1(O)C[C@@H]2OC(=O)C[C@@]23C(=O)O[C@@H]2OC(=O)[C@H](O)C213 (stereo partly specified)
[3]
  outcome: inactive
[1]
  outcome: inactive
[4]
  outcome: inactive
[2]
  outcome: inactive

## CC(C)N[C@@H]1CCn2c(=O)[nH]c3cccc(c32)[C@H]1O
[3]
  AC50: 7.43 µM (active)
[1]
  AC50: 14.8 µM (active)
[4]
  AC50: 0.743 µM (active)
[2]
  AC50: 23.5 µM (active)

## C[C@@]12OC(=O)[C@]1([C@@H](O)[C@@H]1C=CCCC1)NC(=O)[C@@H]2CCCl
[3]
  AC50: 0.59 µM (active)
[1]
  AC50: 0.0418 µM (active)
[4]
  AC50: 0.00935 µM (active)
[6]
  AC50: 0.0148 µM (active)
[7]
  AC50: 0.0186 µM (active)
[2]
  AC50: 0.0235 µM (active)
[8]
  AC50: 0.0295 µM (active)
